Data published in PubChem BioAssay (NCI).
Compounds without any hit were thinned out: in the full panel of roughly 83,000, 20% have a hit.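 How to read the values: 0–100, growth inhibition (40 = 60% inhibited); 0, no net growth; -100 to 0, cell death (-40 = 40% of starting cells died; -100 = all dead).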 Values without a mark were called inactive. The source made the active and inactive calls. The calls were made as follows: active = growth percent below 10; inactive = the rest.

Columns and labels:
Assay in all cases: NCI-60 one-dose screen, 48 h (100 = growth as untreated, 0 = no growth, -100 = all killed)
[1] = test system: HCT-15 colon; conditions: 10 µM unless noted
[2] = test system: HT29 colon; conditions: 10 µM unless noted
[3] = test system: SNB-75 CNS; conditions: 10 µM unless noted
[4] = test system: SNB-19 CNS; conditions: 10 µM unless noted
[5] = test system: U251 CNS; conditions: 10 µM unless noted
[6] = test system: PC-3 prostate; conditions: 10 µM unless noted
[7] = test system: SK-MEL-5 melanoma; conditions: 10 µM unless noted
[8] = test system: UACC-62 melanoma; conditions: 10 µM unless noted
[9] = test system: SK-MEL-28 melanoma; conditions: 10 µM unless noted
[10] = test system: SK-MEL-2 melanoma; conditions: 10 µM unless noted
[11] = test system: EKVX NSCLC; conditions: 10 µM unless noted
[12] = test system: SN12C renal; conditions: 10 µM unless noted
[13] = test system: UO-31 renal; conditions: 10 µM unless noted
[14] = test system: ACHN renal; conditions: 10 µM unless noted
[15] = test system: CAKI-1 renal; conditions: 10 µM unless noted
[16] = test system: A498 renal; conditions: 10 µM unless noted
[17] = test system: CCRF-CEM leukemia; conditions: 10 µM unless noted
[18] = test system: MOLT-4 leukemia; conditions: 10 µM unless noted
[19] = test system: TK-10 renal; conditions: 10 µM unless noted
[20] = test system: LOX IMVI melanoma; conditions: 10 µM

Row | Structure (SMILES) | growth [1] | growth [2] | growth [3] | growth [4] | growth [5] | growth [6] | growth [7] | growth [8] | growth [9] | growth [10] | growth [11] | growth [12] | growth [13] | growth [14] | growth [15] | growth [16] | growth [17] | growth [18] | growth [19] | growth [20]
1 | COc1cc2c(c(OC)c1OC)C(=O)CC(c1cccc(NC(=O)[C@@H](N)CC(C)C)c1)O2 (stereo partly drawn) | 95.3% | 108% | 97.8% | 91.2% | 95.3% | 97.2% | 96.7% | 96.8% | 115% | 99.3% | 99.1% | 84.4% | 78% | 103% | 80.6% | 89.3% | 97.6% | 96.1% |  | 
2 | CSc1ccccc1NC(=O)c1ccc2nnn(/C(C#N)=C/c3ccccn3)c2c1 | -79.9% (active) | -92.1% (active) | 67.9% | 0.0552% (active) | -90.9% (active) | -71% (active) | -98.9% (active) | -98.8% (active) | -99.2% (active) | -86.4% (active) | -95.6% (active) | -99% (active) | -100% (active) | -100% (active) | -88.2% (active) | 82.9% | -27.5% (active) | -27.9% (active) |  | 
3 | O=C(O)c1cccc(-c2ccc(/C=N/NC(=O)c3[nH]c4ccc(Br)cc4c3-c3ccccc3)o2)c1 | 70.4% | 107% | 57.8% | 30.7% | 34.7% | 86.4% | 84.2% | 35.5% | 53.2% | 61.4% | 86.3% | 81.5% | 81% | 89.9% | 96.4% | 95.3% | 9.68% (active) | 63.6% |  | 
4 | C[C@H](Nc1nc(NCCc2ccccc2)nc2ccccc12)c1ccccc1 | -91.2% (active) | -90.6% (active) | -44.6% (active) | -75% (active) | -77.7% (active) | -54.5% (active) | -100% (active) | -95% (active) | -98.5% (active) | -92% (active) | -86.2% (active) | -94.6% (active) |  | -97.2% (active) | -85.9% (active) | -69.5% (active) | -16.3% (active) |  | -93.6% (active) | 
5 | COc1cccc(-c2c(C#N)c(-c3ccc(Cl)cc3)nc3n[nH]c(-c4ccc(Cl)cc4)c23)c1 | 9.74% (active) | 27.9% | 56.3% | 68.2% | 48.5% | 23.9% | 30.9% | 61.3% | 73.6% | 53.1% | 33.9% | 44.8% | 35.2% |  | 39.1% | 100% | 23.7% | 2.7% (active) | 71.8% | 
6 | CC1=C(C(=O)OCc2ccccc2)C(c2c(O)cc(O)cc2O)n2c(nc3ccccc32)N1 (stereo not drawn) | 39% | 38.7% | 13% | 59.7% | 42.7% | 49.2% | 53% | 14.7% | 60.2% | 58% | 54.4% | 74.8% |  | 46.6% | 39.4% | 102% | 38.1% | 60.6% | 87.9% | 
7 | CSc1ccc(C(=O)Nc2ccc3nnn(/C(C#N)=C/c4ccccn4)c3c2)cc1 | -41.8% (active) | -86.6% (active) | 55.9% | -3.44% (active) | -78.2% (active) | 7.72% (active) | -57.2% (active) | -51.3% (active) | -50.2% (active) | -82% (active) | -86.4% (active) | -4.37% (active) |  | -93.2% (active) | 4.99% (active) | 59.3% | 12.6% | 12.1% | -74% (active) | 
8 | C=C1CCC2C3(C)COC(c4ccc(F)cc4)OC3CCC2(C)C1CC(O)C1=CCOC1=O (stereo not drawn) | 1.99% (active) | 27.8% | 60.4% | 76.4% | 59.6% | 37.6% | 21.9% | 47.9% | 41.4% | 19.9% | 62.6% | 32.1% | 43.2% | 30.2% | 53.3% | 118% | 21.4% | 22.5% |  | 
9 | O=C(/C=C/c1ccc(-c2ccccc2)cc1)c1nc2ccccc2n1Cc1ccc(Br)cc1 | 37.3% | 41.6% | 56.8% | 57.8% | 27.4% | 48.2% | 72.2% | 50.2% | 58.5% | 65.8% | 52.3% | 77.2% |  | 32.7% | 50.4% | 104% | 11.1% | -14.4% (active) | 35.3% | 
10 | O=C(COc1ccc(NC(=O)Nc2ccc(Cl)c(Cl)c2)cc1)N=Nc1c(O)[nH]c2ccccc12 | 56.1% | -45.9% (active) | -39.5% (active) | -24.5% (active) | -87.7% (active) | -44.6% (active) | 25.2% | -56.5% (active) | -90.4% (active) | -41.9% (active) | 18.6% | -32% (active) | 87.5% |  | 15.6% | -53.6% (active) | 37.3% | 1.27% (active) |  | 
11 | Nc1nnc(-c2c[nH]c3ncc(Br)cc23)c(-c2c[nH]c3ccc(F)cc23)n1 | 25.3% | 21.8% | 33.7% | 50.6% | 45.5% | 58.6% | 0.13% (active) | 15.6% | 29.8% | 25.3% | 41.5% | 38.8% |  | 40.8% | 42.7% | 74% | 42.7% | 9.73% (active) | 67% | 
12 | COc1cc(/C=C/C(=O)c2ccc(C)cc2)ccc1Oc1nc(Nc2ccc(F)cc2)nc(N(C)C)n1 | 17.3% | 44.1% | 50.8% | 23.4% | 11.3% | 50.8% | 30.5% | 42.1% | 73.4% | 44.9% | 60.6% | 17.4% |  | 3.65% (active) | 35.6% | 66.3% | 17% | 9.34% (active) | 77.3% | 
13 | CC(C)CCNC(=O)N/C(N)=N/c1nc2ccccc2s1 | 48.4% | 68.8% | 82.2% | 58.4% | 67.4% | 62.6% | 15.8% | 59.2% | 81.3% | 86.4% | 28.3% | 73.6% | 73.7% |  | 52.1% | 116% | 59.1% | 29.6% | 88.3% | 
14 | O=C(O)c1ccc(-c2ccc(/C=N/NC(=O)c3[nH]c4ccc(Br)cc4c3-c3ccccc3)o2)cc1 | 7.24% (active) | 34.5% | -8.96% (active) | 13% | 1.17% (active) | 20.8% | -9.61% (active) | 18% | 31.1% | -16.5% (active) | 22.3% | 5.99% (active) |  | 32.5% | 38.5% | 98.5% | -0.481% (active) | 14.1% | 41.2% | 
15 | O=C(/C=C/c1cccc(OCc2ccc(F)cc2)c1)c1nc2ccccc2[nH]1 | -58.4% (active) | -46.1% (active) | 116% | 68.4% | -70.9% (active) | 15% | 65.5% | 72.6% | 104% | 104% | 38% | 76.9% | 69.4% | 78.9% | 67.3% | 112% | 6.9% (active) | -11.2% (active) |  | 
16 | Nc1nc(C(F)(F)F)cs1 | 104% | 112% | 91.7% | 105% | 103% | 102% | 104% | 101% | 110% | 108% | 94.5% | 111% | 93.8% | 113% | 96.7% | 114% | 109% | 112% |  | 
17 | COc1ccc(C2=NN(c3ccccc3)C(c3ccc(OCc4ccccc4)c(OC)c3)C2)cc1OC (stereo not drawn) | 93.8% | 86.6% | 97.3% | 98.9% | 108% | 92.7% |  | 85.1% | 104% | 86.5% | 93% | 100% | 86.8% | 99.4% | 88.7% | 118% |  |  | 120% | 105%
